Laboratory results taken from the supplement of paper PMC12350171.
Where a name gives a salt, the structure may show the parent alone. Values without a mark were called inactive.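 Rule for the calls: active = normalised median growth AUC below 0.1 of DMSO control; inactive = AUC 0.1 or higher.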

system: P. vulgatus RND KO; assay: growth AUC normalised to DMSO control (median) (fraction of control); higher = less growth inhibition, active = hit call of the paper; conditions: 20 µM
Summary of the method: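 For normalised area under the curve, growth curves were truncated at entry into stationary phase, integrated by the trapezoidal rule and divided against vehicle wells on the same plate. The curves came from strains passaged twice overnight without oxygen and then grown in mGAM in 96-well plates at a starting OD578 of 0.01. Each well held an approved-drug library compound at 20 μM with 1% DMSO, and OD578 was read hourly for 24 h in an anaerobic incubator. Values are medians of three biological replicates.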
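Note: active when median AUC fell below 0.1.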

| SMILES | growth AUC normalised to DMSO control |
| --- | --- |
| CCCCC(=O)N(Cc1ccc(-c2ccccc2-c2nnn[nH]2)cc1)[C@H](C(=O)O)C(C)C [Valsartan] | 1.04 |
| NS(=O)(=O)c1cc(C(=O)NN2C[C@@H]3[C@H]4CC[C@H](C4)[C@@H]3C2)ccc1Cl [Tripamide] | 1.02 |
| CC(=O)Nc1ccc(OC(=O)c2ccccc2O)cc1 [Acetaminosalol] | 0.959 |
| Cc1nc(=O)c2cc(CN(C)c3ccc(C(=O)N[C@@H](CCC(=O)O)C(=O)O)s3)ccc2[nH]1 [Raltitrexed] | 1.04 |
| Oc1cc(O)c2c(c1)O[C@H](c1ccc(O)c(O)c1)[C@@H](O)C2 [Cianidanol] | 1 |
| C[C@@H](CN1CC(=O)NC(=O)C1)N1CC(=O)NC(=O)C1 [Dexrazoxane hydrochloride] | 1.01 |
| CN1CCC[C@@H]1Cc1c[nH]c2ccc(CCS(=O)(=O)c3ccccc3)cc12 [Eletriptan] | 1.04 |
| CC(C)COC(=O)OCN1C(=O)CN(CCN2CC(=O)N(COC(=O)OCC(C)C)C(=O)C2)CC1=O [Sobuzoxane] | 1.04 |
| OCCN1CCN(CC/C=C2/c3ccccc3Sc3ccc(C(F)(F)F)cc32)CC1 [Flupentixol dihydrochloride cis-(Z)] | 0.946 |
| CC(C)OC(=O)C(C(=O)OC(C)C)=C1SC=CS1 [Malotilate] | 0.988 |
| CC(/C=C1\SC(=S)N(CC(=O)O)C1=O)=C\c1ccccc1 [Epalrestat] | 1.01 |
| O=C(NC1CCN(CCCCC2(C(=O)NCC(F)(F)F)c3ccccc3-c3ccccc32)CC1)c1ccccc1-c1ccc(C(F)(F)F)cc1 [Lomitapide] | 1.01 |
| CCCSc1nc(N[C@@H]2C[C@H]2c2ccc(F)c(F)c2)c2nnn([C@@H]3C[C@H](OCCO)[C@@H](O)[C@H]3O)c2n1 [Ticagrelor] | 0.786 |
| O=C1c2c(O)ccc(O)c2C(=O)c2c(NCCNCCO)ccc(NCCNCCO)c21 [Mitoxantrone dihydrochloride] | 1.11 |
| CCOCC(O)COc1ccc(NC(=O)CC[S+](C)C)cc1 (centres undefined) [Suplatast Tosylate] | 0.998 |
| CN(C)CCCN1c2ccccc2[S+]([O-])c2ccc(Cl)cc21 (centres undefined) [Chlorpromazine Sulfoxide] | 1.07 |
| NC(=O)Cc1cccc(C(=O)c2ccccc2)c1N [Nepafenac] | 1.03 |
| CC(C)(CO)[C@@H](O)C(=O)NCCC(=O)NCCSSCCNC(=O)CCNC(=O)[C@H](O)C(C)(C)CO [D-Pantethine] | 1.01 |
| CC(C)OC(=O)CCC/C=C\C[C@@H]1[C@@H](CC[C@@H](O)CCc2ccccc2)[C@H](O)C[C@@H]1O [Latanoprost] | 0.958 |
| CC(C)Cc1ccc(CC(=O)O)cc1 [Ibufenac] | 1.06 |
| C[C@H]1[C@@H](O)O[C@@H]2O[C@@]3(C)CC[C@H]4[C@H](C)CC[C@@H]1[C@@]24OO3 [Artenimol] | 1.04 |
| Cc1cc(C#N)cc(C)c1Oc1nc(Nc2ccc(C#N)cc2)nc(N)c1Br [Etravirine] | 1.03 |
| CC(C)[C@H]1CC[C@H](C(=O)N[C@H](Cc2ccccc2)C(=O)O)CC1 [Nateglinide] | 0.977 |
| CCC(=O)c1c(O)cc(O)cc1O [Flopropione] | 0.985 |
| C[C@H](O)[C@H](O)[C@H]1CNc2[nH]c(N)nc(=O)c2N1 [Sapropterin dihydrochloride] | 1.04 |
| CC(=O)Nc1ccc(C(=O)O)cc1 [Acedoben] | 0.997 |
| CN1c2cc(O)c(N=NC(N)=O)cc2CC1S(=O)(=O)O (centres undefined) [Carbazochrome sodium sulfonate] | 1.01 |
| O=C(O)c1cc(=O)c2ccccc2o1 [Chromocarb] | 0.981 |
| CCN1CCN(c2cc3c(cc2F)c(=O)c(C(=O)O)cn3C2CC2)CC1 [Enrofloxacin] | 0.0121 (active) |
